A selection: hits, their analogues and other compounds. The true share with any hit is near 3.6%.
Tau filament bind: qHTS Assay for Tau Filament Binding; Microtubule-associated protein tau (Homo sapiens), P10636; recombinant tau filaments, thioflavin S fluorescence, 15 h; filaments grown with octadecylsulfate alongside compound; Potency, µM (highest dose often 57.1 µM), inactives show at the top dose activity change, negative = inhibition; actives 2% (n = 71,000); AID 596, 2007;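 also: % is scaled to controls: 0 for no effect and ±100 for the full control effect; actives lower thioflavin S fluorescence by blocking filaments or displacing dye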
Target sequence (P10636 whole entry, looked up): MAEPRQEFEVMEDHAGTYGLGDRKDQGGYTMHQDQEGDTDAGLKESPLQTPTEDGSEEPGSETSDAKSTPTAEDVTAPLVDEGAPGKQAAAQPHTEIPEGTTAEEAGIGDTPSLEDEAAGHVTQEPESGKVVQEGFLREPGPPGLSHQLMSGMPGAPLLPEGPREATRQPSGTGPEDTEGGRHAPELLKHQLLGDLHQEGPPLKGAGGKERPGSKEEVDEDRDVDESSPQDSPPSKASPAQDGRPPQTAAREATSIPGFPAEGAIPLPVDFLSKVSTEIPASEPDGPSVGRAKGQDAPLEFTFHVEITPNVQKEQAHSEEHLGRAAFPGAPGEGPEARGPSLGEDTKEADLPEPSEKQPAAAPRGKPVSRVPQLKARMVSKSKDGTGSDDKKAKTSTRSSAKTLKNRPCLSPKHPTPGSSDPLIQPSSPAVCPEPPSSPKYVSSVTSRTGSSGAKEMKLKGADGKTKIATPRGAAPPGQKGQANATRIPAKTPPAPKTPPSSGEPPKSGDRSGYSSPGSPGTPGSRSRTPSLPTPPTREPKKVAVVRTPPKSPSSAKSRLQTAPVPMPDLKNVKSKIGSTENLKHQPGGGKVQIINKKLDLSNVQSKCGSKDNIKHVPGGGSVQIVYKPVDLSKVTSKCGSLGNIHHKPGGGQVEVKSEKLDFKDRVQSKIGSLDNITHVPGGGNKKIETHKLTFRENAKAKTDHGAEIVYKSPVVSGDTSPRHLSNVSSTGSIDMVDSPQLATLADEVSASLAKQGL
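Thioflavine S fluorescence (ex 450, em 510 nm) reports filaments formed from 1 uM human tau plus 30 uM ODS over 15 h at 37 C (10 mM HEPES pH 7.4, 100 mM NaCl, 5 mM DTT); compounds displacing dye or blocking filaments lower signal.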
Hsp90 Hop PPI: qHTS Assay for Disrupters of an Hsp90 Co-Chaperone Interaction. AlphaScreen TPR2A-His6 binding biotin-Hsp90 C-terminal peptide. actives 0.44% (n = 71,000). Hsp90 C-terminal peptide / TPR2A (Hop) interaction, human. Potency, µM (doses to about 57 µM), without a hit: top-dose activity change, negative = inhibition. AID 595, 2007; active = well fitted curve in either direction with a large enough effect; inconclusive = small, poorly fitted or top-dose-only effect, or another doubt; also: % is scaled to controls: 0 for no effect and ±100 for the full control effect
CRE Fsk mod: Cell signaling CRE-BLA (Fsk stim); CHO CRE-bla reporter (cAMP response element driving beta-lactamase), forskolin EC10, beta-lactamase ratio; Potency, µM (highest dose often 38.2 µM), inactives show at the highest dose activity change, negative = inhibition, most hits filed as activators; actives 2.5% (n = 71,000); active = well fitted activation curve with a large enough effect in the signal ratio, with a control signal flat, not every such curve was filed as active; inconclusive = small, poorly fitted or top-dose-only effect, or effect the other way, or a change in a side signal; the % refers to the signal ratio; also: % of control where 0% means no effect
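Titrated compounds plus EC10 NKH 477 on CHO CRE-bla cells, 3 h, 37 °C. CCF4, 2 h RT. Ratio 460/530 nm → AC50.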
ALOX15 inhib: qHTS Assay for Inhibitors of 15-hLO (15-human lipoxygenase); Potency, µM (series often up to 57.1 µM), inactives show at the top dose activity change, negative = inhibition, usual class: inhibitors; purified 15hLO-1, xylenol orange hydroperoxide absorbance; actives 1.4% (n = 74,000); Polyunsaturated fatty acid lipoxygenase ALOX15 (Homo sapiens), P16050; also: % is scaled to controls: 0 for no effect and ±100 for the full control effect; nearly all actives have a fitted effect of over 55% in size
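Purified human 15hLO-1 (40 nM) in 25 mM Hepes pH 7.5, 0.01% Triton X-100, preincubated 15 min RT with compound, then 50 uM arachidonic acid for 6 min. Hydroperoxide read by ferrous/xylenol orange, 30 min; 573/405 nm absorbance ratio gave progress.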
IkB signaling: IkB Signaling | AID 445, 2006 | actives 0.04% (n = 110,000) | ABC-DLBCL IkBa-CBG/CBR dual luciferase ratio, 4 h; response scale: scaled: untreated 0%, proteasome inhibitor 100% | Potency, µM (doses to about 57.1 µM), inactives show at the top dose IkBa stabilization activation; active = well fitted curve in the direction sought with a large enough effect in the signal ratio, not every such curve was filed as active; inconclusive = small, poorly fitted or top-dose-only effect, or a change in a side signal; the % refers to the signal ratio;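 also: the direction sought is a rising ratio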
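Curves were fitted separately to fusion (green), unfused (red) and ratio luminescence, then classed by r2, magnitude and activity. Cells: OCI-Ly3, 4 h compound plus doxycycline at 37C; 10 uM MG-132 defined full response.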
Starred values were filed as active, the others as inactive; ? = inconclusive; / = no result shown; [ ] = another dose, or the depositor's remark. Unless noted, calls follow the shape of the dose curve; as a rule, active = well fitted curve in the direction sought with a large enough effect; inconclusive = small, poorly fitted or top-dose-only effect, or another doubt; inactive = no such curve, though single readings can be large; an effect the other way counts as inactive or inconclusive. Potency is read from the fitted curve at half-maximal effect.

SMILES	Tau filament bind	Hsp90 Hop PPI	CRE Fsk mod	ALOX15 inhib	IkB signaling
CC(C)(C)NCC(O)COc1ccccc1C(C)(C)C (stereo unspecified)	-4%	-2%	-3%	4%	2%
COc1ccc(CCn2c(N)c(C#N)c3nc4ccccc4nc32)cc1OC	9%	9%	16µM*	?	-2%
COC(=O)c1ccc(OCC2c3cc(OC)c(OC)cc3CCN2C(=O)C2CC2)cc1 (stereo unspecified)	12%	-5%	5µM*	-2%	?
CCOc1nc(-c2ccc(C)cc2)ccc1-c1noc(-c2ccccc2F)n1	/	/	/	/	-1%
c1cncc(-c2cc(-n3ccnc3)ncn2)c1	-25%	-7%	?	?	-2%[11.4 µM]
Cc1cccc(C)c1OCC(=O)Nc1c(C(=O)c2ccc(Br)cc2)oc2ccccc12	/	/	/	/	6%
CN(C)c1ncc2nc(-c3ccccc3)c(=O)n(C3CC3)c2n1	322%	20µM*	?	?	-1%[11.4 µM]
c1ccc(CSCc2cn3ccsc3n2)cc1	2%	-2%	-2%	-3%	1%
Nc1ccc(N=Nc2c(S(=O)(=O)O)cc3ccccc3c2S(=O)(=O)O)cc1	-6%[11.4 µM]	-12%[11 µM]	11%[7.6 µM]	8%[11.4 µM]	2%[11.4 µM]
O=S(=O)(O)c1cc(N=[N+]([O-])c2cc(S(=O)(=O)O)c3ccccc3c2)cc2ccccc12	2%[11.4 µM]	-12%[11 µM]	4%[7.6 µM]	4µM*	6%[11.4 µM]
CCOC(=O)c1sc2nc(C)cc(C)c2c1N	/	/	/	7%	/
CCCC(=O)NCCc1cc2c(C)ccc(C)c2[nH]c1=O	-5%	-3%	13µM*	5%	1%
COc1cccc(Nc2cc(C)nc3nc(C)nn23)c1	0%	-1%	13µM*	7%	3%
COc1ccc(NC(=O)Cn2nc3c(cc2=O)CCCC3)cc1Cl	/	/	/	/	2%
Cc1cccc(NC(=O)/C(C#N)=C/c2ccco2)c1	/	/	/	/	8%
Cc1ccc(-n2c(=O)c3c(C)c(C)sc3n(Cc3ccc(F)cc3Cl)c2=O)cc1C	/	/	/	/	0%
CC1CCCN(C(=O)c2cc3c(-c4ccc(Cl)cc4)nn(C)c3s2)C1 (stereo unspecified)	70%	-2%[2.3 µM]	3.2µM*	1%	1%
Oc1c([C@H](Nc2ccccn2)c2ccccc2)ccc2cccnc12	-14%[11.4 µM]	?	9%[7.6 µM]	-15%[11.4 µM]	5%[11.4 µM]
O=C(CSc1nc2ccccc2n1Cc1cccc(F)c1)NCc1ccccc1	/	/	/	/	0%
Cc1cccc(N2CCN(C(=O)C3CCN(S(=O)(=O)c4cccc5nsnc45)CC3)CC2C)c1 (stereo unspecified)	25µM*	-23%	?	-23%	?
CCc1c(C)sc(NC(=O)c2cc3nc(-c4ccc(OC)cc4)cc(C(F)(F)F)n3n2)c1C(=O)OC	/	/	/	/	-2%
CC(=O)Nc1ccc(Nc2nc3ccc(Cl)cc3n3cnnc23)cc1	/	/	/	/	2%
Cc1cc(C)c2c(-n3cccc3)c(C(=O)NCCc3ccccc3)sc2n1	/	/	/	/	0%
Cc1ccccc1Cn1c(=N)n(CC(O)c2ccco2)c2ccccc21 (stereo unspecified)	16µM*	-5%	?	5%	1%
N#CCCN1CCN(C(=S)c2ccc(-c3cc(Cl)ccc3Cl)o2)CC1	2.5µM*	-21%	11%	?	7%
SMILES	Tau filament bind	Hsp90 Hop PPI	CRE Fsk mod	ALOX15 inhib	IkB signaling
CCOc1ccccc1/C=C/c1onc(C)c1S(=O)(=O)N1CCC(C(=O)N2CCCCC2)CC1	/	/	/	/	-2%
Nc1ccccc1S[C@@H](C[N+](=O)[O-])c1ccc2c(c1)OCO2	2%[11.4 µM]	-6%[11 µM]	-4%[7.6 µM]	2.5µM*	?
COc1ccc2cc(C(C)CO)ccc2c1 (stereo unspecified)	/	/	/	4%	/
COc1ccc(-c2cc(=O)c3ccccc3s2)cc1	25µM*	7%	-3%	?	6%
Cc1ccc(C)c(CNC(=O)C2CCN(c3nc4ccccc4nc3C(F)(F)F)CC2)c1	/	/	/	/	-1%
Oc1c(CN2CCCCC2)cc(Br)c2cccnc12	-28%	3.2µM*	-14%	41%	?
O=C(Nc1ccc(F)cc1F)c1cc2nc(-c3ccco3)cc(C(F)(F)Cl)n2n1	/	/	/	/	2%
O=c1c(-c2ccc(F)cc2)nc2cnc(N3CCOCC3)nc2n1C[C@H]1CCCO1	4%	-4%	1µM*	12%	-1%[11.4 µM]
CC(C)CC(=O)NCC1(N(C)C)CCCCC1	/	/	/	/	-1%
CC1=C(C(=O)Nc2ccc(C)cc2C)C(C(C)C)n2nc(SCc3ccccc3Cl)nc2N1 (stereo unspecified)	/	/	/	/	3%
COc1ccc(OCCC(=O)OCC(=O)NCc2ccco2)cc1	8%	-11%	-7%	13µM*	2%
N=C(N)SCCc1ccc(OCc2ccc([N+](=O)[O-])cc2)cc1	32µM*	-3%	?	?	?
O=C(CSc1nc(-c2ccc(F)cc2)cc(C(F)(F)F)n1)NCc1ccccc1	/	/	/	/	2%
O=C(Nc1nnc(COc2ccc(Cl)cc2)s1)c1cccs1	25%	-2%	9%	16µM*	-2%
CC(CC1C(C#N)=C(N)SC(N)=C1C#N)c1ccccc1 (stereo unspecified)	-6%	-1%	8%	16µM*	2%
O=C(OC1CCCCC1)c1ccc2c(c1)C1C=CCC1C(C(=O)O)N2 (stereo unspecified)	0.63µM*	?	-17%	25µM*	5%
CC1CCN(C(=O)CN2CCSc3ccccc32)CC1	/	/	/	/	0%
COc1ccc(-c2nc3cnc(N4CCNCC4)nc3n(CCc3ccccc3)c2=O)cc1	72%	?	?	4%	0%[11.4 µM]
CCNc1ncc2nc(-c3ccc(Cl)cc3)c(=O)n(C[C@H]3CCCO3)c2n1	2%	-1%	6.3µM*	-8%	-2%[11.4 µM]
COc1ccc2c(c1)c1ncn(Cc3ccco3)c(=O)c1n2C	6%	-5%	1µM*	-6%	3%
CC(C)C[C@@H](CC(=O)N[C@@H](CCC(=O)O)CC(=O)O)NC(=O)[C@@H]1CNCC[C@H]1NC(=O)C[C@H](CCCN)NC(=O)C[C@H](Cc1ccccc1)NC(=O)[C@@H]1CNCC[C@H]1N	-4%	-7%	-16%	/	4%
Cc1onc(-c2ccccc2Cl)c1C(=O)Nc1ccc(-n2nncc2C(C)(C)C)cc1	25µM*	-3%	-8%	-4%	7%
CCc1nc2c(c(=O)[nH]1)C1(CCCC1)Cc1ccccc1-2	21%	-5%	?	5%	1%
[O-][N+]1=c2ccc(Nc3ccccc3)cc2=NC12CCCCC2	13µM*	?	?	3.2µM*	?
CCOC(=O)c1cc(-c2ccccc2)n(CC(=O)Nc2ccccc2OCC)c1C	/	/	/	/	-1%

Source: PubChem (National Center for Advancing Translational Sciences (NCATS))
